Source: PubChem BioAssay AID434936 (National Center for Advancing Translational Sciences (NCATS), 2010)
Inconclusive results are not listed. The source made the active and inactive calls. Calls come from the whole dose curve; as a rule, active = well fitted curve in either direction with a large enough effect; inconclusive = small, poorly fitted or top-dose-only effect; inactive = flat fitted curve, though single readings scatter.

Each compound was assayed against Neuropeptide S receptor (Homo sapiens) (UniProt Q6W5P4) (assay: Confirmation Concentration-Response Assay for Antagonists of the Neuropeptide S Receptor: Robust Characterization of cAMP Signal Transduction). Conditions: CHO-NPSR cells, NPS-stimulated cAMP TR-FRET; series mostly up to 50.7 µM.
Chain of Neuropeptide S receptor (Homo sapiens) (Q6W5P4 whole entry, looked up): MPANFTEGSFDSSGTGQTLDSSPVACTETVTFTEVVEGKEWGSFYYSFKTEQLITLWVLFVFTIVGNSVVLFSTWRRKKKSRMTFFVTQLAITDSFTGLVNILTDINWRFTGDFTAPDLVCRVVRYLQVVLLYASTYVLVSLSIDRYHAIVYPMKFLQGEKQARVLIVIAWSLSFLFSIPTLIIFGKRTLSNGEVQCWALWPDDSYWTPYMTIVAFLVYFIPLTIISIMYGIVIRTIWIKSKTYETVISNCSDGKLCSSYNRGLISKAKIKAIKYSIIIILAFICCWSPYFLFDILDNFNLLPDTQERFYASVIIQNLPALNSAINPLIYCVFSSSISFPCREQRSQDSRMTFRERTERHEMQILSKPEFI

| Structure (SMILES) | Potency |
| --- | --- |
| CCOC(=O)CCC(=O)Nc1ncnc2c1C(c1ccccc1)c1c(ccc3ccccc13)O2 (stereo unspecified) | 3.45 µM (active) |
| COc1ccc(C2c3c(n(CCCc4ccccc4)cnc3=N)Oc3ccc4ccccc4c32)cc1OC (stereo unspecified) | 24.4 µM (active) |
| S=P(c1ccccc1)(c1ccccc1)c1nc(CCCc2ccccc2)n2ccccc12 | inactive |
| COc1ccc(C2c3c(nc(CCCc4ccccc4)[nH]c3=O)Oc3ccc4ccccc4c32)cc1OC (stereo unspecified) | inactive |
| COc1cccc(C2c3c(ncn(-c4ccc(-c5ccccc5)cc4)c3=N)Oc3ccc4ccccc4c32)c1 (stereo unspecified) | inactive |
| COc1cccc(C2c3c(ncn(-c4ccc5c(c4)OCO5)c3=N)Oc3ccc4ccccc4c32)c1 (stereo unspecified) | 4.34 µM (active) |
| COc1cccc(C2c3c(ncn(-c4cccc(C#N)c4)c3=N)Oc3ccc4ccccc4c32)c1 (stereo unspecified) | 13.7 µM (active) |
| COc1cccc(C2c3c(ncn(-c4ccccc4Br)c3=N)Oc3ccc4ccccc4c32)c1 (stereo unspecified) | 9.72 µM (active) |
| Cc1c(C(O)(c2ccccc2)c2ccccc2)[n+]2ccccc2n1C | inactive |
| O=C(Cc1ccccc1)Nc1ncnc2c1C(c1ccccc1)c1c(ccc3ccccc13)O2 (stereo unspecified) | 2.74 µM (active) |
| COc1cccc(C2c3c(ncn(CCCN4CCOCC4)c3=N)Oc3ccc4ccccc4c32)c1 (stereo unspecified) | 4.87 µM (active) |
| COc1cccc(C2c3c(ncn(-c4cccc(Br)c4)c3=N)Oc3ccc4ccccc4c32)c1 (stereo unspecified) | 12.2 µM (active) |
| COc1ccc(-n2cnc3c(c2=N)C(c2cccc(OC)c2)c2c(ccc4ccccc24)O3)cc1 (stereo unspecified) | 6.88 µM (active) |
| COc1cccc(C2c3c(ncn(-c4ccccc4Cl)c3=N)Oc3ccc4ccccc4c32)c1 (stereo unspecified) | 8.67 µM (active) |
| N=c1c2c(ccn1Cc1ccccc1)Oc1ccc3ccccc3c1C2c1ccccc1 (stereo unspecified) | 2.18 µM (active) |
| CCOC(=O)CC(=O)Nc1ncnc2c1C(c1ccccc1)c1c(ccc3ccccc13)O2 (stereo unspecified) | 3.07 µM (active) |

| Structure (SMILES) | Potency |
| --- | --- |
| COc1cccc(C2c3c(ncn(-c4ccccc4-c4ccccc4)c3=N)Oc3ccc4ccccc4c32)c1 (stereo unspecified) | 15.4 µM (active) |
| COc1cccc(C2c3c(ncn(-c4cccnc4)c3=N)Oc3ccc4ccccc4c32)c1 (stereo unspecified) | 8.67 µM (active) |
| COc1ccc(C2c3ccc4ccccc4c3Oc3ncn(CCN4CCOCC4)c(=N)c32)cc1OC (stereo unspecified) | 30.7 µM (active) |
| COc1cccc(C2c3c(ncn(-c4ccc(NC(C)=O)cc4)c3=N)Oc3ccc4ccccc4c32)c1 (stereo unspecified) | 12.2 µM (active) |
| COc1ccc(C2C3=C(N=CN(CCN4CCOCC4)C3N)Oc3ccccc32)cc1OC (stereo unspecified) | inactive |
| COc1cccc(C2c3c(ncn(-c4cccc(Cl)c4)c3=N)Oc3ccc4ccccc4c32)c1 (stereo unspecified) | 8.67 µM (active) |
| CCOC(=O)CCCC(=O)Nc1ncnc2c1C(c1ccccc1)c1c(ccc3ccccc13)O2 (stereo unspecified) | 2.44 µM (active) |
| COc1ccc(C2c3c(N)nc(CCc4ccccc4)nc3Oc3ccc4ccccc4c32)cc1OC (stereo unspecified) | 24.4 µM (active) |
| COc1ccc(C2c3ccccc3Oc3ncn(CCN4CCOCC4)c(=N)c32)cc1OC (stereo unspecified) | 4.87 µM (active) |
| N=c1c2c(ncn1-c1ccccc1)Oc1ccc3ccccc3c1C2c1ccc2c(c1)OCCO2 (stereo unspecified) | 2.18 µM (active) |
| N=c1c2c(ccn1CCCc1ccccc1)Oc1ccc3ccccc3c1C2c1ccccc1 (stereo unspecified) | 2.74 µM (active) |
| COc1cccc(C2c3c(ncn(-c4ccccc4)c3=N)Oc3ccc4ccccc4c32)c1OC (stereo unspecified) | 4.34 µM (active) |
| COc1cccc(C2c3c(ncn(-c4ccccc4OC)c3=N)Oc3ccc4ccccc4c32)c1 (stereo unspecified) | 4.34 µM (active) |
| O=C(CCc1ccccc1)Nc1ncnc2c1C(c1ccccc1)c1c(ccc3ccccc13)O2 (stereo unspecified) | 4.34 µM (active) |
| COc1ccc(C2c3c(nc(CCc4ccccc4)[nH]c3=O)Oc3ccc4ccccc4c32)cc1OC (stereo unspecified) | inactive |
